The record followed here is PubChem BioAssay (NCI).

Molecules are shown by their SMILES. About 83,000 compounds went through this panel and 20% of them were active in at least one assay; those are over-represented in the sample as a whole.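 For each line, cells grew in 96-well plates with the test compound present at a single concentration for 48 hours.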 A number with no mark means an inactive call. Calls of active or inactive are those of the source. Rule for the calls: active = growth percent below 10; inactive = the rest.

What all share (experiment): NCI-60 one-dose screen, 48 h (100 = growth as untreated, 0 = no growth, -100 = all killed)
What all share (conditions): 10 µM unless noted

Assay [1] deals with NCI-H23 lung.
Assay [2] concerns NCI-H226 lung.
For assay [3], the system named is NCI-H322M lung.
Assay [4] deals with HOP-62 NSCLC.
Assay [5] concerns NCI-H460 lung.
Assay [6] has as its system HOP-92 NSCLC.
In assay [7] the test system is NCI-H522 lung.
For assay [8], the system named is A549/ATCC NSCLC.
The subject of assay [9] is 786-0 renal.
Assay [10] relates to COLO 205 colon.
The subject of assay [11] is DU-145 prostate.
The subject of assay [12] is K-562 leukemia.
For assay [13], the system named is MALME-3M melanoma.
Assay [14] concerns MDA-MB-231 breast.
For assay [15], the system named is RXF 393 renal.
In assay [16] the test system is SF-268 CNS.
Assay [17] relates to SF-295 CNS.
The subject of assay [18] is SF-539 CNS.
In assay [19] the test system is UACC-257 melanoma.
For assay [20], the system named is M14 melanoma.

Turning to `CN(C)CCCN(CCC1CCCCC1)CCC1CCCCC1`, the growth in assay [1] was 66.4%; in [2], 94.8%; in assay [3], 80.1%; in assay [4], 64.3%; in assay [5], -2.63% (active); in assay [6] it was 28.8%. Also, the growth in [7] was 48.8%; in [8], 52.5%; in assay [9], 56.2%; in assay [10] it was -54.4% (active); in [11], 80.9%; in assay [12], 26%. The growth in assay [13] is -79.4% (active); in [14], 19.4%; in [15], 70.8%; in assay [16] it was 75.2%; in [17], 69.4%; in assay [18], 49.6%. Besides, the growth is -65.3% (active) in [19] and -97.2% (active) in [20].

Consider `CNC1=C([N+](=O)[O-])C(c2ccc(OC)cc2)C(C#N)=C(c2ccc[nH]2)O1` (configuration not stated), for which the growth in assay [1] is 98.5%; in assay [2], 102%; in assay [3] it was 101%; in assay [4], 99%; in assay [5] it was 100%; in assay [6] it was 96.2%. Besides, the growth in assay [7] is 92.3%; in [8], 106%; in assay [9], 106%; in assay [11], 107%; in assay [12], 95.7%; in [13], 97.9%. Also, the growth was 104% in [14]; 113% in assay [15]; 103% in assay [16]; 101% in assay [17]; 99.2% in [18]; 106% in assay [19]. Further, the growth in [20] is 104%.

As to `C=C(C[n+]1ccccc1)[C@@H]1CC[C@]2(C(=O)OC)CC[C@]3(C)[C@H](CC[C@@H]4[C@@]5(C)CCC(=O)C(C)(C)[C@@H]5CC[C@]43C)[C@@H]12`, the growth in assay [1] is 87.9%; in [2] it was 90.3%; in [3], 96.3%; in assay [4], 103%; in assay [5], 98.3%; in assay [6], 67.4%. Moreover, the growth in assay [7] is 55.5%; in assay [8] it was 93.3%; in assay [9] it was 101%; in assay [10], 56.1%; in [11], 101%; in assay [12] it was 57.8%. Also, the growth in [13] is 75.2%; in assay [14], 85.9%; in assay [15], 99%; in [16], 90.3%; in [17], 103%; in assay [18] it was 93.7%. Further, the growth in [19] was 53.4%; in [20], 87%.

As to `COc1cc(C(=O)/C=C/c2c(-c3cccs3)nc3sc(C)cn23)cc(OC)c1OC`, the growth in assay [1] is 6.64% (active); in assay [2], 33.1%; in [3], 13.3%; in [4], -8.11% (active); in assay [5], -30.6% (active); in assay [6], -2.76% (active). Besides, the growth in assay [7] is -2.1% (active); in assay [8], 10.6%; in assay [9], 7.58% (active); in [10], 2.63% (active); in assay [11] it was -18.1% (active); in assay [12], 7.44% (active). Moreover, the growth was -10.6% (active) in assay [13]; 43.3% in [14]; -35.3% (active) in [15]; 20% in assay [16]; 3.07% (active) in [17]; -2.02% (active) in assay [18]. Moreover, the growth in [19] was 0.649% (active); in assay [20], 1.71% (active).

Take `COc1ccc(/C(C)=C(\c2ccc(Cl)cc2)c2ccc(OCCCN(C)C)cc2)cc1`: the growth in assay [1] is 82.3%; in assay [2], 103%; in assay [3] it was 82.2%; in assay [4], 101%; in assay [5] it was 40.2%; in [6] it was 62.5%. Besides, the growth is 76.7% in assay [7]; 47.2% in [8]; 75.3% in [9]; 90.4% in assay [11]; 1.91% (active) in assay [12]; 64.5% in assay [13]. Moreover, the growth in [14] is 78.9%; in assay [15], 70.1%; in assay [16], 77.4%; in assay [17], 85.7%; in [18], 82.5%; in assay [19], 89.1%. Moreover, the growth in [20] is 36.8%.

For `COC(=O)[C@H]1Cc2c([nH]c3ccccc23)[C@H](c2ccc3c(c2)OCO3)N1`, the growth in assay [1] is 99.7%; in [2], 98.5%; in assay [3] it was 98.9%; in assay [4] it was 107%; in [5], 106%; in assay [6], 84.9%. The growth in assay [7] is 83.2%; in [8], 105%; in assay [9], 98.5%; in [10], 118%; in assay [11], 101%; in assay [12], 99.3%. The growth in [13] was 99.8%; in [14], 98.5%; in assay [15], 109%; in assay [16] it was 96.3%; in assay [17], 99.8%; in assay [18], 92.8%. Besides, the figures for the growth in [19] and in assay [20] were 107% and 108%, respectively.

With `CC(C)n1nc(-c2ccc3oc(N)nc3c2)c2c(N)ncnc21`, the growth was 2.3% (active) in assay [1]; -28.2% (active) in assay [2]; -7.33% (active) in assay [3]; -25.5% (active) in [4]; 5.28% (active) in assay [5]; -40% (active) in [6]. Also, the growth was 2.22% (active) in [7]; -6.71% (active) in [8]; -36.7% (active) in assay [9]; -3% (active) in [10]; 2.37% (active) in assay [11]; 18.3% in [12]. The growth is -40.7% (active) in assay [13]; -15.1% (active) in assay [14]; -43.1% (active) in assay [15]; -1.05% (active) in assay [16]; -50.9% (active) in assay [17]; -43.7% (active) in assay [18]. Also, the growth is -27.8% (active) in assay [19] and -18.8% (active) in [20].

Turning to `C=CCn1c(SCC(=O)Nc2ccc(C(=O)/C=C/c3cc(OC)c(OC)c(OC)c3)cc2)nnc1-c1cc(-c2ccc(S(N)(=O)=O)cc2)nc2ccccc12`, the growth in assay [1] was 88.9%; in assay [2], 90.7%; in [3], 105%; in [4] it was 111%; in [5], 94.9%; in [6], 96.9%. The growth was 92.7% in assay [7]; 107% in assay [8]; 101% in [9]; 105% in assay [11]; 48.2% in [12]; 97.1% in [13]. For the same molecule, the growth in assay [14] is 83.1%; in [15] it was 64.6%; in assay [16] it was 94.6%; in assay [17], 99%; in assay [18] it was 86.6%; in assay [19], 96.1%. Further, in assay [20], the growth is 95.6%.
